Test results: publication PMC7862700, “An all-to-all approach to the identification of sequence-specific readers for epigenetic DNA modifications on cytosine”

Experiments:
Test in all cases: DAPPL (digital affinity profiling via proximity ligation, sequencing); 10 mM Tris-HCl pH 7.5, 50 mM NaCl, 1 mM DTT, 4% glycerol, room temperature, 30 min; GST-TFs on glutathione beads, 16-mer random dsDNA library, 0.1% formaldehyde crosslink after washing; high values mean tight binding
FLI1 = biological target: T1, FLI1 (Homo sapiens, UniProt Q01543 1-452); conditions: protein: recombinant; tags: N-terminal GST; dsDNA, one strand shown
T1 sequence: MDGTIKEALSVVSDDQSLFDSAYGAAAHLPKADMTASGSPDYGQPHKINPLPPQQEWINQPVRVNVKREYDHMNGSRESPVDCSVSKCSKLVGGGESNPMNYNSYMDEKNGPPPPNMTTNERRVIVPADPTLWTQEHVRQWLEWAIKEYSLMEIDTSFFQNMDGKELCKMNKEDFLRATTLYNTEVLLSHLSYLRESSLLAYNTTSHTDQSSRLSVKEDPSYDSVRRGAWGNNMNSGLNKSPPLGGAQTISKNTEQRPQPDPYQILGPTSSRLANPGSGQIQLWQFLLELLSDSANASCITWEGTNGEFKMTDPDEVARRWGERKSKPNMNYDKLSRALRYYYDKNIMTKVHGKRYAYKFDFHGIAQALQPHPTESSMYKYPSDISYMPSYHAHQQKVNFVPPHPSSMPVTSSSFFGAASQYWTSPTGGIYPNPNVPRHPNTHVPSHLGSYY
In short: (§1)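 Binding signal is each hexamer's read frequency for a factor divided by its frequency in the tag-only sample. The factors were GST-fused human transcription factors from yeast, captured on glutathione beads, DNA-barcoded and pooled with that sample. Pools were incubated with 200 nmole of a random double-stranded 16-mer DNA library in Tris/NaCl/DTT/glycerol buffer at room temperature for 30 min, then washed, crosslinked with 0.1% formaldehyde, proximity-ligated with BsaI/T4 ligase (1 h, 37 °C), PCR-amplified and sequenced on an Illumina NextSeq500.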

ELK1 = biological target: T2, ELK1 (Homo sapiens, UniProt P19419 1-428); conditions: protein: recombinant; tags: N-terminal GST; dsDNA, one strand shown
T2 sequence: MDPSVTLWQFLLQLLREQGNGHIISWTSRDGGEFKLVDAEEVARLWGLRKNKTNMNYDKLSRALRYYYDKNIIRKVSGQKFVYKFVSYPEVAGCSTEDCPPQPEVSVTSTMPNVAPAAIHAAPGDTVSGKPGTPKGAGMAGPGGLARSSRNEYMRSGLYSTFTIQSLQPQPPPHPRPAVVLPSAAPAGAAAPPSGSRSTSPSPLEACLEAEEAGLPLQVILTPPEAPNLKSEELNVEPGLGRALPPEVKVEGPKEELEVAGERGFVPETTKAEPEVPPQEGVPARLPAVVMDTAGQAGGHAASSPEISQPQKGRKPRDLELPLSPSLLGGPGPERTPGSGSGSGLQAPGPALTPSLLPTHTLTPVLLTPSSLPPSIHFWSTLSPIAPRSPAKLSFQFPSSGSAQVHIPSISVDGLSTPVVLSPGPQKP
In short: as §1

GABPA = biological target: T3, GABPA (Homo sapiens, UniProt Q06546 1-454); conditions: protein: recombinant; tags: N-terminal GST; dsDNA, one strand shown
T3 sequence: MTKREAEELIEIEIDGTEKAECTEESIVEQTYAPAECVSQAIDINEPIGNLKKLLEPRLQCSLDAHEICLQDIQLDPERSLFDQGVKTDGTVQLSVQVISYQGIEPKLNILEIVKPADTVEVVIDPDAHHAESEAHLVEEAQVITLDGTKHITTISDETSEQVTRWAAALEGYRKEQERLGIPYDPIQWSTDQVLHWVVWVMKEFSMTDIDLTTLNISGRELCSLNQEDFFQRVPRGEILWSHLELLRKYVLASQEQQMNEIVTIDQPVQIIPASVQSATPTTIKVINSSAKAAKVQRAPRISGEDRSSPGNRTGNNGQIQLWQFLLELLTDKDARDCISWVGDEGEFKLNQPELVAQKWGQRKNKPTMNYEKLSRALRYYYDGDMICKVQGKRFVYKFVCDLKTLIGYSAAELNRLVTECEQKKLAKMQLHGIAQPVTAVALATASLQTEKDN
In short: as §1

ERG = biological target: T4, ERG (Homo sapiens, UniProt P11308 1-479); conditions: protein: recombinant; tags: N-terminal GST; dsDNA, one strand shown
T4 sequence: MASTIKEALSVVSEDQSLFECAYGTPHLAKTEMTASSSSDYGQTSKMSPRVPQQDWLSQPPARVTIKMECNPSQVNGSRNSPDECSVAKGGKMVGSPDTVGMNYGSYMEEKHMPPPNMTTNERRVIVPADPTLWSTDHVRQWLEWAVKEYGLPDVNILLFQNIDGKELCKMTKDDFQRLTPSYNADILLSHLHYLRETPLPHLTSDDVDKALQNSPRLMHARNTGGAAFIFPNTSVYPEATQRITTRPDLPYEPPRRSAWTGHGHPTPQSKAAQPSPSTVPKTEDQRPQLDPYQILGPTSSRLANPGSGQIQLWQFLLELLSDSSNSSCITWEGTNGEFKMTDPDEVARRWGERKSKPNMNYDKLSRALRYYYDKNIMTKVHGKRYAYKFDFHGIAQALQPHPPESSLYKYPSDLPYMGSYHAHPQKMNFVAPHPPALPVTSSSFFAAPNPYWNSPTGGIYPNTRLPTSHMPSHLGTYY
In short: as §1

ELF1 = ELF1 (Homo sapiens, UniProt P32519 1-619); conditions: protein: recombinant; tags: N-terminal GST; dsDNA, one strand shown
ELF1, sequence (P32519 whole entry): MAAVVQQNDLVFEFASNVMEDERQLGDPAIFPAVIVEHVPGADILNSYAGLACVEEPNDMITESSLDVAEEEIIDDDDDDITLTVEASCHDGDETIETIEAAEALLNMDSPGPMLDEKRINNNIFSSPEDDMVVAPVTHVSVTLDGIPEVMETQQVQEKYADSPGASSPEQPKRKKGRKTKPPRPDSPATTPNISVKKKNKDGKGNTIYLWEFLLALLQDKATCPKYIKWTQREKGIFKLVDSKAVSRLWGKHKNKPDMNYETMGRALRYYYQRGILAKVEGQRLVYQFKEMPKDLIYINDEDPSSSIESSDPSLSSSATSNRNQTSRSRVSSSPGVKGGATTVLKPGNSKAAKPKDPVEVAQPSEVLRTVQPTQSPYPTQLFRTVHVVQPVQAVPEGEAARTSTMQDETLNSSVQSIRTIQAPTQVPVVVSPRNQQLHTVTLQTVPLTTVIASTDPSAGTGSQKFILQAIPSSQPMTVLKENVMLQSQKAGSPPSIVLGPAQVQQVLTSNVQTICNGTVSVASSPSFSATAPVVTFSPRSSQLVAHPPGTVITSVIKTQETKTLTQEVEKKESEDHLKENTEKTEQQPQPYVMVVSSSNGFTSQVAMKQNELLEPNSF
In short: as §1

EHF = biological target: T5, EHF (Homo sapiens, UniProt Q9NZC4 1-300); conditions: protein: recombinant; tags: N-terminal GST; dsDNA, one strand shown
T5 sequence: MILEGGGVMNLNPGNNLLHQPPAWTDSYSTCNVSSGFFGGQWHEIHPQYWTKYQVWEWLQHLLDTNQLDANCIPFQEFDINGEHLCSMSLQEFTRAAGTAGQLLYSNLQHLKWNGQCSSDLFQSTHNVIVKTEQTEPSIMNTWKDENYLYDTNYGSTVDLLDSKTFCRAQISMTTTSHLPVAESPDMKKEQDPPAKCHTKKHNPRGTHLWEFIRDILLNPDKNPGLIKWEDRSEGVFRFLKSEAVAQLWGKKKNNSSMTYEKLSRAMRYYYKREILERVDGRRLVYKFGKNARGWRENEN
In short: as §1

SPI1 = SPI1 (Homo sapiens, UniProt P17947 1-270); conditions: protein: recombinant; tags: N-terminal GST; dsDNA, one strand shown
In short: as §1

SPIB = SPIB (Homo sapiens, UniProt Q01892 1-262); conditions: protein: recombinant; tags: N-terminal GST; dsDNA, one strand shown
SPIB, sequence (Q01892 whole entry): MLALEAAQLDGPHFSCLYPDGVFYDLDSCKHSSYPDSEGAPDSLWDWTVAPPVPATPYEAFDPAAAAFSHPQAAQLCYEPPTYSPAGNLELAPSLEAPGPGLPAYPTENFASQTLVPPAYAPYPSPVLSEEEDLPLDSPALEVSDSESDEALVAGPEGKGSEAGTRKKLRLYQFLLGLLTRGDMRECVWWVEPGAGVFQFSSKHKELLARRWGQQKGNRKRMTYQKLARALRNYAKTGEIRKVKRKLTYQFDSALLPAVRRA
In short: as §1

ELK3 = biological target: T6, ELK3 (Homo sapiens, UniProt P41970 1-407); conditions: protein: recombinant; tags: N-terminal GST; dsDNA, one strand shown
T6 sequence: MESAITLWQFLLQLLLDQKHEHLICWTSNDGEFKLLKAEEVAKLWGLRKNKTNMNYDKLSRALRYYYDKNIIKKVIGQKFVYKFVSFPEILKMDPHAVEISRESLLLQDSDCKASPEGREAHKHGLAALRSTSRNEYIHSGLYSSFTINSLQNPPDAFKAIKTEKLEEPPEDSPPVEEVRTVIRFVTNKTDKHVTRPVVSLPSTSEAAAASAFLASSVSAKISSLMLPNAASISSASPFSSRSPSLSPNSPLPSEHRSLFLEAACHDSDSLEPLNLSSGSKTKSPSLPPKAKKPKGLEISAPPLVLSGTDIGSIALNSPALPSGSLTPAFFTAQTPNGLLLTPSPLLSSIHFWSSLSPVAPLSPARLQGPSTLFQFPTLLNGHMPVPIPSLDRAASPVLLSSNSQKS
In short: as §1

FEV = biological target: T7, FEV (Homo sapiens, UniProt Q99581 1-238); conditions: protein: recombinant; tags: N-terminal GST; dsDNA, one strand shown
T7 sequence: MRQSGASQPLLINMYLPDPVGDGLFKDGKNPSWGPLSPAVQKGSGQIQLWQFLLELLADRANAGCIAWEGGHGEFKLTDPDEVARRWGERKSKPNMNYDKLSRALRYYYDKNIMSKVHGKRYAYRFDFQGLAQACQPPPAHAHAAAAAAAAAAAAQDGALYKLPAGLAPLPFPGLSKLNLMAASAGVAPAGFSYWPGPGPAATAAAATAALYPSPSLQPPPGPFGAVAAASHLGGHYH
In short: as §1

ETV5 = ETV5 (Homo sapiens, UniProt P41161 1-510); conditions: protein: recombinant; tags: N-terminal GST; dsDNA, one strand shown
ETV5, sequence (P41161 whole entry): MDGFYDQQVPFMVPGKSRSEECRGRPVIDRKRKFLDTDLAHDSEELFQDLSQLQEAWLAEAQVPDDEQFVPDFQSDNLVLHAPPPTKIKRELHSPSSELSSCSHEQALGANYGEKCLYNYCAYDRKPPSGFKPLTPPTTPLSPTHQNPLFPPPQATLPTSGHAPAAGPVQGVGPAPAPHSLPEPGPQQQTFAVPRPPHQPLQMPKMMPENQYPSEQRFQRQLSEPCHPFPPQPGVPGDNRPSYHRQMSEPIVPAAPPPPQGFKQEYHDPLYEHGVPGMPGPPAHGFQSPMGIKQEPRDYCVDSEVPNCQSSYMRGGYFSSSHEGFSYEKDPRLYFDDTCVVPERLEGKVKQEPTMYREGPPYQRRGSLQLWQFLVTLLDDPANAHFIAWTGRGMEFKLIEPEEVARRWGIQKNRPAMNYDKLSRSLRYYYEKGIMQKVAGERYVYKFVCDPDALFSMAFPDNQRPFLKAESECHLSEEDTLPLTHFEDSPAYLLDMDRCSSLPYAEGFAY
In short: as §1

HSF1 = HSF1 (Homo sapiens, UniProt Q00613 1-529); conditions: protein: recombinant; tags: N-terminal GST; chain copies: 3; dsDNA, one strand shown
HSF1, sequence (Q00613 whole entry): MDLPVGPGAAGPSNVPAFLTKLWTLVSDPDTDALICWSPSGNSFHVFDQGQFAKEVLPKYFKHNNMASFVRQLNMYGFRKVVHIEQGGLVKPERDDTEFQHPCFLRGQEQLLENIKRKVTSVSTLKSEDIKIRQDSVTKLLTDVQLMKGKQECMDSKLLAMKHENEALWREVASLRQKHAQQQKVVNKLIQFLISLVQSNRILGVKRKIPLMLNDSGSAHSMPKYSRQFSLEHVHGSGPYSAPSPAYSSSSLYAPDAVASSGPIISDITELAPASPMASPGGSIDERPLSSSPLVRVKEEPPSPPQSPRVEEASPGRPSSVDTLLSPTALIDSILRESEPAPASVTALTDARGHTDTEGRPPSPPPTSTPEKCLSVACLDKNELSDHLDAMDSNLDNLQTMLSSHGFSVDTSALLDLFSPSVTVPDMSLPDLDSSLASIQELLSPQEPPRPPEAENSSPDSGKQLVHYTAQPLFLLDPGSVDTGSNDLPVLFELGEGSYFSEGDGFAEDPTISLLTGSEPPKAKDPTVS
In short: as §1

SPIC = biological target: T8, SPIC (Homo sapiens, UniProt Q8N5J4 1-248); conditions: protein: recombinant; tags: N-terminal GST; dsDNA, one strand shown
T8 sequence: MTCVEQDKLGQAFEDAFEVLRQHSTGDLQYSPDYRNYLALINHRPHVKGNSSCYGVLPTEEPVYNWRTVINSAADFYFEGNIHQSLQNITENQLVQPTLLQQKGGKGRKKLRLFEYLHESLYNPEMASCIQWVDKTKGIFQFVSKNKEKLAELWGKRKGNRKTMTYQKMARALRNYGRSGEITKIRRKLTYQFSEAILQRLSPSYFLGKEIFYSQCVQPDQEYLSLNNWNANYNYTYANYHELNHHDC
In short: as §1

ELF4 = ELF4 (Homo sapiens, UniProt Q99607 1-663); conditions: protein: recombinant; tags: N-terminal GST; dsDNA, one strand shown
ELF4, sequence (Q99607 whole entry): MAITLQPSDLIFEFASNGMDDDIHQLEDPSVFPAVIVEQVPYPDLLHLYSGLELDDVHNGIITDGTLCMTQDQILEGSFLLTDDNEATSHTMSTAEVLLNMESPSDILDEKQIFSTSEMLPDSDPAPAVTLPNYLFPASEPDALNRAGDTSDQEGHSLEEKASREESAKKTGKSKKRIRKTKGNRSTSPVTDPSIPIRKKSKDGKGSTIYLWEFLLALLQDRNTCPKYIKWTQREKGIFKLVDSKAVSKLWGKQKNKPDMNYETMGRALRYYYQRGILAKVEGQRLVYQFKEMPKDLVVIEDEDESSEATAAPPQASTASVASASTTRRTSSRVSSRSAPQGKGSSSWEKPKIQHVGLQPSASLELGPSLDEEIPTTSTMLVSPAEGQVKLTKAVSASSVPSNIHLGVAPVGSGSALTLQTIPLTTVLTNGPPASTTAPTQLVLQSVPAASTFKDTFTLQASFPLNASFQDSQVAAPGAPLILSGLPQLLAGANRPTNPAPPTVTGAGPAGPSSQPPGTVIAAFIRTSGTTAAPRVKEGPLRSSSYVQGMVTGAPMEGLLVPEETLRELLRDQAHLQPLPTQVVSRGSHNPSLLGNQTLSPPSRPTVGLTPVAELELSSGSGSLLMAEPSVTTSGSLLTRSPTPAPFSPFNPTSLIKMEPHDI
In short: as §1

ELK4 = biological target: T9, ELK4 (Homo sapiens, UniProt P28324-2 1-405); conditions: protein: recombinant; tags: N-terminal GST; dsDNA, one strand shown
T9 sequence: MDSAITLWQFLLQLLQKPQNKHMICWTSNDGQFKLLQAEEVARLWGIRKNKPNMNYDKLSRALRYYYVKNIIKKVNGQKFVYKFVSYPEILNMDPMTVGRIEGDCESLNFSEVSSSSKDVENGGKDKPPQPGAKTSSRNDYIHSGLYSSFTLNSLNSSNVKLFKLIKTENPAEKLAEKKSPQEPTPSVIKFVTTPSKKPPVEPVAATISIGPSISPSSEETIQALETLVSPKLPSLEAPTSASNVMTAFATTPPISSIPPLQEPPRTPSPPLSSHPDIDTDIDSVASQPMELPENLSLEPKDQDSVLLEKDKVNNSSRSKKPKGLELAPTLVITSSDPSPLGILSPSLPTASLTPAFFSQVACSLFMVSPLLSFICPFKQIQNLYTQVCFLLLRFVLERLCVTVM
In short: as §1

ETV2 = biological target: T10, ETV2 (Homo sapiens, UniProt O00321 1-342); conditions: protein: recombinant; tags: N-terminal GST; dsDNA, one strand shown
T10 sequence: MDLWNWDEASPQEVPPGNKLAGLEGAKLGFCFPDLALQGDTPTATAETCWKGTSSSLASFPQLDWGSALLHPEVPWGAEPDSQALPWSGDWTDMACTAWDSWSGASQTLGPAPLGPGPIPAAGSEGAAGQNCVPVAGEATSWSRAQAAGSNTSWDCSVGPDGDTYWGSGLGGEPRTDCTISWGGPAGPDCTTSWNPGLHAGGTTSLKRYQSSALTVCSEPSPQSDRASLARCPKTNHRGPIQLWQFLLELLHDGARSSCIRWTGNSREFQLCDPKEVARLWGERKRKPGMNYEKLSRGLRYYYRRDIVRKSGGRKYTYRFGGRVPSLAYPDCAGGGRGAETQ
In short: as §1

ELF3 = biological target: T11, ELF3 (Homo sapiens, UniProt P78545 1-371); conditions: protein: recombinant; tags: N-terminal GST; dsDNA, one strand shown
T11 sequence: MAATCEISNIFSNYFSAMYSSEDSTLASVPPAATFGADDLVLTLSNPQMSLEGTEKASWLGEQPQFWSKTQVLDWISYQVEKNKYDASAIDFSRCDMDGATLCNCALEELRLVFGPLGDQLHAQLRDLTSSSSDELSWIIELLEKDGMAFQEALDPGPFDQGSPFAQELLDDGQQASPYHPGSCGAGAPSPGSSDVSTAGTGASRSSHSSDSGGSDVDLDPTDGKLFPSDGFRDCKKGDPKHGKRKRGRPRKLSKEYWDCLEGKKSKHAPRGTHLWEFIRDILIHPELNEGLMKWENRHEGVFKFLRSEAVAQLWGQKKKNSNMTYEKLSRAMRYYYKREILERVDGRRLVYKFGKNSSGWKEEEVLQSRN
In short: as §1

CRX = CRX (Homo sapiens, UniProt O43186 1-299); conditions: protein: recombinant; tags: N-terminal GST; dsDNA, one strand shown
CRX, sequence (O43186 whole entry): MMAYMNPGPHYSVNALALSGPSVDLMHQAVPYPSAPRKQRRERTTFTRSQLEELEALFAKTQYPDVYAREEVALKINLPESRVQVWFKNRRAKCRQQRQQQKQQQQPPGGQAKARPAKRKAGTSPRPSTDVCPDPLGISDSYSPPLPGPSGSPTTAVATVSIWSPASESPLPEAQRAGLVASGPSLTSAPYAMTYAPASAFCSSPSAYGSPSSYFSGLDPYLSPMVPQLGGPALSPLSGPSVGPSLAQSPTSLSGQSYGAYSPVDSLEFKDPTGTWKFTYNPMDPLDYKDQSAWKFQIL
In short: as §1

ETV1 = ETV1 (Homo sapiens, UniProt P50549 1-477); conditions: protein: recombinant; tags: N-terminal GST; dsDNA, one strand shown
ETV1, sequence (P50549 whole entry): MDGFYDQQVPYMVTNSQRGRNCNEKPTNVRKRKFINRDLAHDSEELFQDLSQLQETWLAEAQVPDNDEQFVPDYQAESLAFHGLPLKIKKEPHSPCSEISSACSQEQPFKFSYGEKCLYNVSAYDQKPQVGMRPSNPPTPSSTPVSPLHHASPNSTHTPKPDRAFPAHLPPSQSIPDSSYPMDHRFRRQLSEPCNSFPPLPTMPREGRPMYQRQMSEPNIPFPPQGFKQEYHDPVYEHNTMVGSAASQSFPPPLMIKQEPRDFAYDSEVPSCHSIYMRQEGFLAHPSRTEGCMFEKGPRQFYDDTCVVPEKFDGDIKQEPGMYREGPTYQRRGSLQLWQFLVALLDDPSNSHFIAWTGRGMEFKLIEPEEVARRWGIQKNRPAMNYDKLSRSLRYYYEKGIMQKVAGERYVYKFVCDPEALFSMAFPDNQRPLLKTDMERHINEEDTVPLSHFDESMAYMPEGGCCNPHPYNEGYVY
In short: as §1

Sequence: CGATCC
- binding signal (FLI1): 1.26 fold enrichment (6-mer frequency, TF over GST control)
- binding signal (ELK1): 1.14 fold enrichment (6-mer frequency, TF over GST control)
- binding signal (GABPA): 1.19 fold enrichment (6-mer frequency, TF over GST control)
- binding signal (ERG): 1.21 fold enrichment (6-mer frequency, TF over GST control)
- binding signal (ELF1): 1.27 fold enrichment (6-mer frequency, TF over GST control)
- binding signal (EHF): 1.22 fold enrichment (6-mer frequency, TF over GST control)
- binding signal (SPI1): 1.25 fold enrichment (6-mer frequency, TF over GST control)
- binding signal (SPIB): 1.22 fold enrichment (6-mer frequency, TF over GST control)
- binding signal (ELK3): 1.38 fold enrichment (6-mer frequency, TF over GST control)
- binding signal (FEV): 1.2 fold enrichment (6-mer frequency, TF over GST control)
- binding signal (ETV5): 1.19 fold enrichment (6-mer frequency, TF over GST control)
- binding signal (HSF1): 1.31 fold enrichment (6-mer frequency, TF over GST control)
- binding signal (SPIC): 1.11 fold enrichment (6-mer frequency, TF over GST control)
- binding signal (ELF4): 1.21 fold enrichment (6-mer frequency, TF over GST control)
- binding signal (ELK4): 1.11 fold enrichment (6-mer frequency, TF over GST control)
- binding signal (ETV2): 1.19 fold enrichment (6-mer frequency, TF over GST control)
- binding signal (ELF3): 1.08 fold enrichment (6-mer frequency, TF over GST control)
- binding signal (CRX): 1.27 fold enrichment (6-mer frequency, TF over GST control)
- binding signal (ETV1): 1.25 fold enrichment (6-mer frequency, TF over GST control)
